Structures can show the parent of a compound that is named as a salt.

In this experiment the test system is PBMC-derived induced microglia-like cells (piMGLC). Kind of experiment: synaptosome phagocytic index relative to DMSO control (fraction of DMSO); higher = more phagocytosis. The following applies: concentration: 10 uM (2 uM for compounds listed in Table S2); pretreatment time: 24 h; assay time: 3 h. On the procedure:
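PBMC-derived induced microglia-like cells (piMGLCs) in 96-well plates were pretreated for 24 h with CNS-penetrant library compounds (MedChemExpress HY-L028), mostly at 10 uM; Table S2 lists 9 compounds at 2 uM. pHrodo-Red-labelled human iPSC-neuron synaptosomes (3 ug/well) were then added for 3 h, and cells were fixed and imaged by confocal microscopy. Phagocytic index (synaptosome area / cell count, CellProfiler) is a mean over 3 replicate wells on different plates, normalized to the DMSO control. Compounds leaving <10% of DMSO cell count were marked toxic and given no value.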
For the molecule `CN/C(=N\CCSCc1nc[nH]c1C)NC#N` [Cimetidine], the synaptosome phagocytic index was 1.07.
Then `CCOC(=O)C1=C(C)NC(C)=C(C(=O)OC)C1c1cccc(Cl)c1Cl` (stereo not given) [Felodipine], with 1.04.
Regarding `CC(C)c1ccc(CC(=O)N2CCN(c3ccc(C#N)nn3)CC2)cc1`, the synaptosome phagocytic index worked out at 0.943.
Consider `CC[C@H](NC(=O)c1c(C)c(-c2ccccc2)nc2ccccc12)c1ccccc1`, for which the synaptosome phagocytic index was 0.907.
Next, `C[C@]12C=CC(=O)C=C1CC[C@@H]1[C@@H]2C(=O)C[C@@]2(C)[C@H]1CC[C@]2(O)C(=O)CO` [Prednisone]: 0.718.
Regarding `CCOc1nc2cccc(C(=O)O)c2n1Cc1ccc(-c2ccccc2-c2nnn[nH]2)cc1` [Candesartan], the synaptosome phagocytic index was determined as 1.1.
For the molecule `NC1=N[C@@]2(c3cc(NC(=O)c4ccc(F)cn4)ccc3F)COC[C@H]2CS1`, the synaptosome phagocytic index is 1.35.
For `Cc1ccc(S(=O)(=O)/C=C/C#N)cc1`, the synaptosome phagocytic index turned out to be 0.903.
On to `CN1C[C@@H]2[C@H](C1)[C@H]2CN(Cc1ccc(F)c(Cl)c1)C(=O)c1cn(C)cn1`, for which the synaptosome phagocytic index came out at 0.691.
Then `CCN(CC)C(=S)SSC(=S)N(CC)CC` [Disulfiram], with 0.784; and `Cc1nc(Nc2ncc(C(=O)Nc3c(C)cccc3Cl)s2)cc(N2CCN(CCO)CC2)n1` [Dasatinib], with 0.243.
With `N[C@H](C(=O)O)[C@H](O)c1ccc(O)c(O)c1` [Droxidopa], the synaptosome phagocytic index was found to be 0.507.
Next, `Cc1cc(=O)n(-c2ccccc2)n1C` [Antipyrine]: 0.601; `CN(C/C=C/C#CC(C)(C)C)Cc1cccc2ccccc12` [Terbinafine]: 0.502; `O=C(O)Cc1nn(Cc2nc3cc(C(F)(F)F)ccc3s2)c(=O)c2cscc12`: 0.982.
Then `CC(C)CCN(CCC(C)C)C(=O)c1ccc2nc(-c3ccc(C#N)cc3)c(CCCN3CCCC3)n2c1`, with 0.408.
`CC(=O)[C@H]1CC[C@H]2[C@@H]3CC=C4C[C@@H](O)CC[C@]4(C)[C@H]3CC[C@]12C` [Pregnenolone]: the synaptosome phagocytic index worked out at 0.878.
With `C#Cc1cccc(Nc2ncnc3cc(OCCOC)c(OCCOC)cc23)c1` [Erlotinib_(Hydrochloride)], the synaptosome phagocytic index was found to be 0.391.
For the molecule `CC(C)c1ccc(NC(=O)c2c(-c3cc(F)ccc3F)ccnc2N2CC[C@H](F)C2)cn1` [Nav1.1_activator_1], the synaptosome phagocytic index is 0.451.
As for `CC(=O)Nc1nnc(S(N)(=O)=O)s1` [Acetazolamide], the synaptosome phagocytic index was found to be 1.03.
Then `NC(=O)c1cccc(-c2cccc(OC(=O)NC3CCCCC3)c2)c1`, with 0.86.
Then `CO[C@H]1C(=O)[C@]2(C)[C@@H](OC)C[C@H]3OC[C@@]3(OC(C)=O)[C@H]2[C@H](OC(=O)c2ccccc2)[C@]2(O)C[C@H](OC(=O)[C@H](O)[C@@H](NC(=O)OC(C)(C)C)c3ccccc3)C(C)=C1C2(C)C` [Cabazitaxel], with 0.833; and `COc1ccc2c(c1)c(CC(=O)O)c(C)n2C(=O)c1ccc(Cl)cc1` [Indomethacin_(sodium_hydrate)], with 0.618; and `C[N+](C)(C)CCO.[Cl-]` [Choline_(chloride)], with 0.799.
Next, `COc1cc2ncnc(Nc3ccc(F)c(Cl)c3)c2cc1NC(=O)/C=C/CN1CCCCC1` [Dacomitinib]: 1.26; `Cc1cc(Oc2cncnc2)cc(C(=O)Nc2ccc(F)cn2)n1` [Auglurant]: 1.03.
For the molecule `Oc1cc(-c2nc(-c3ccccc3)[nH]c2-c2ccncc2)ccc1Cl`, the synaptosome phagocytic index came out at 0.229.
Next, `CN(C)CCOC(C)(c1ccccc1)c1ccccn1` (stereo not given) [Doxylamine_(succinate)]: 0.833; `NC(=O)c1cn(Cc2c(F)cccc2F)nn1` [Rufinamide]: 0.654; `CO[C@H]1C[C@@H]2CC[C@@H](C)[C@@](O)(O2)C(=O)C(=O)N2CCCC[C@H]2C(=O)O[C@H]([C@H](C)C[C@@H]2CC[C@@H](OCCO)[C@H](OC)C2)CC(=O)[C@H](C)/C=C(\C)[C@@H](O)[C@@H](OC)C(=O)[C@H](C)C[C@H](C)/C=C/C=C/C=C/1C` [Everolimus]: 0.223.
`CC(C)(S)[C@@H](N)C(=O)O` [Penicillamine]: the synaptosome phagocytic index amounted to 0.328.
Turning to `CC(C)C[C@H](NC(=O)[C@H](CCCCN)NC(=O)[C@H](CO)NC(=O)[C@@H](N)CC(C)C)C(N)=O` [LSKL,_Inhibitor_of_Thrombospondin_(TSP-1)_(TFA)], the synaptosome phagocytic index was 1.05.
Next, `CC(C)(O)CC(=O)NCCn1ccc2ncnc(Nc3ccc(Oc4cccc(C(F)(F)F)c4)c(Cl)c3)c21`: 1.04.
On to `C[C@]1(c2nc3c(C(N)=O)cccc3[nH]2)CCCN1` [Veliparib], for which the synaptosome phagocytic index was found to be 0.721.
Next, `CC(C)(O/N=C(\C(=O)N[C@@H]1C(=O)N2C(C(=O)[O-])=C(C[n+]3ccccc3)CS[C@H]12)c1csc(N)n1)C(=O)O` [Ceftazidime]: 1.05; `N#Cc1cccc(-c2c[nH]c3ncnc(N4CCOCC4)c23)c1`: 0.623; `O=C1Nc2ccc(Cl)cc2[C@@](C#CC2CC2)(C(F)(F)F)O1` [Efavirenz]: 0.473.
Then `O=C1NC(c2ccccc2)(c2ccccc2)C(=O)N1COP(=O)(O)O` [Fosphenytoin_(disodium)], with 0.487; and `COCc1ccc(-c2ccc(N(C[C@@H](N)[C@@H](C)OC)C(=O)[C@@H]3C[C@H]3c3ccccn3)cc2)cc1`, with 0.794; and `CCN1CCCC1CNC(=O)c1cc(S(N)(=O)=O)ccc1OC` (stereo not given) [Sulpiride], with 0.571.

(Values after the supplement of paper PMC12339681.)
